Drawing on PubChem BioAssay (NCI), this text covers growth for 40 compounds.

About 83,000 compounds went through this panel and 20% of them were active in at least one assay; those are over-represented in the sample as a whole.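 Treatment: one concentration, 48 hours, 96-well format. Scoring: percent growth, with anything below 10 considered active.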 The source made the active and inactive calls.

The assay concerns SNB-75 CNS. Description: NCI-60 one-dose screen, 48 h (100 = growth as untreated, 0 = no growth, -100 = all killed). The following applies: 10 µM unless noted.
Regarding `COc1cc(C(=O)c2c(N)ncn2-c2ccccc2)cc(OC)c1OC`, the growth is 90.7% (inactive).

Consider `CCn1c2ccc(O)cc2c2c(C)c3c[n+](C(C)C)ccc3c(C)c21`, for which the growth was 49.8% (inactive).

In the case of `Cc1cc2nc(-c3c(-c4ccc(F)cc4)nc4sccn34)[nH]c2cc1C`, the growth was 105% (inactive).

As for `Oc1c(I)cc(-c2nc3ccccc3s2)cc1CN(Cc1ccccn1)Cc1ccccn1`, the growth was 40.1% (inactive).

For the compound `CC(C)(CO)N(CCO)CCO`, the growth is 102% (inactive).

With `CC1(C)CC[C@]2(C(=O)N3CCOCC3)CC[C@]3(C)C(=CC[C@@H]4[C@@]5(C)C/C(=C/c6ccncc6)C(=O)C(C)(C)[C@@H]5CC[C@]43C)[C@@H]2C1`, the growth was 43% (inactive).

For `Cc1cccc(NC(=O)CSc2nc3ccc([N+](=O)[O-])cc3[nH]2)c1`, the growth was 70% (inactive).

With `COc1ccc(-c2oc(=O)ccc2-c2cc(OC)c(OC)c(OC)c2)cc1O`, the growth is -1.81% (active).

`O=C(O)c1cccc(N/C=C/C(=O)c2cc3cc(Br)ccc3oc2=O)c1`: the growth was 83.7% (inactive).

As for `CC[C@H](C)[C@H](NC(=O)[C@H](CCCNC(=N)N)NC(=O)[C@H](Cc1c[nH]c2ccccc12)NC(=O)[C@@H](NC(=O)[C@H](CCCCN)NC(=O)[C@H](CCCCN)NC(=O)[C@@H](NC(=O)[C@@H](NC(=O)[C@@H](NC(=O)[C@H](CCCCN)NC(=O)[C@H](Cc1ccccc1)NC(=O)[C@H](CCCCN)NC(=O)[C@H](CCCCN)NC(=O)[C@H](Cc1ccccc1)NC(=O)[C@@H](NC(=O)[C@@H](N)CCCCN)[C@@H](C)CC)[C@@H](C)O)[C@@H](C)CC)[C@@H](C)CC)C(C)C)C(=O)N[C@@H](Cc1ccccc1)C(=O)NCC(=O)N[C@@H](CCCNC(=N)N)C(=O)N[C@@H](Cc1ccccc1)C(N)=O`, the growth was -34% (active).

Take `CCOC(=O)c1c(C)nc2c(c1N)CC(=O)N2Cc1cc(OC)c(OC)c(OC)c1`: the growth was 53.9% (inactive).

In the case of `Cc1c(Cl)cccc1C(=O)Nc1nc2c(s1)CN(C(=O)Nc1cccc(C(F)(F)F)c1)CC2`, the growth is 6.15% (active).

On to `COc1cc2nc(Nc3cccc(F)c3)nc(Nc3cc(C)[nH]n3)c2cc1OC`, for which the growth was -97.5% [20 µM] (active).

Regarding `CCC(CC)(N(CC(=O)O)CC(=O)O)C(CC)(CC)N(CC(=O)O)CC(=O)O`, the growth was 108% (inactive).

`O=C(O)c1cn(C2CC2)c2cc(N3CCN(C(=O)N/N=C/c4ccccc4)CC3)c(F)cc2c1=O`: the growth was 98.9% (inactive).

For the compound `COc1ncc2cc1NS(=O)(=O)c1cccc(c1)C(=O)NCC1=CC=C(S1)c1ncnc3c1SC2=C3C`, the growth is -12.9% (active).

On to `CCOC(=O)c1c(-c2ccc(Cl)cc2)c(C#N)c2c(C#N)c(N)nn2c1N`, for which the growth was 79.8% (inactive).

As to `O=C(/C=C/c1cccc(Cl)c1)c1cccc(OCCCCOc2cccc(C(=O)/C=C/c3cccc(Cl)c3)c2)c1`, the growth is 77.8% (inactive).

With `NC(CSC(c1ccccc1)(c1ccccc1)c1ccc2c(c1)OCO2)C(=O)O` (stereo not given), the growth was 30.8% (inactive).

Turning to `O=C1NC(=O)c2c1c1c3ccccc3[nH]c1c1oc3ccc(F)cc3c21`, the growth is 41.3% (inactive).

For `O=c1ccc2nc(C(F)(F)F)nn(-c3ccccc3)c-2c1`, the growth is 86.5% (inactive).

For the compound `CCNc1nc(-c2ccc(F)cc2)c(C#N)c(=O)n1C`, the growth is 37.9% (inactive).

Regarding `Clc1nccc2c(-c3csc(-c4c[nH]c5ccccc45)n3)c[nH]c12`, the growth was 41.4% (inactive).

For the compound `C=C(C)[C@@H]1CC[C@]2(CO)CC[C@]3(C)[C@H](CC[C@@H]4[C@@]5(C)CCC(NCCc6ccc(O)cc6)C(C)(C)[C@@H]5CC[C@]43C)[C@@H]12` (stereo not given in full), the growth was -86.7% (active).

Regarding `CCCCCCCCCCCCCCCCOC(=O)c1c(C)[nH]c(/C=C2\N=C(c3ccc[nH]3)C=C2OC)c1C`, the growth was 51.4% (inactive).

As for `COc1ccc(-c2ccc(-c3ccc(C(=N)N)cn3)s2)cc1`, the growth was 105% (inactive).

Take `COc1cc(-c2nc(SCCC(C)C)nc(N3CCOCC3)c2C#N)cc(OC)c1OC`: the growth is 53.4% (inactive).

For the compound `Cc1cc2oc(=O)cc(CP(=O)(O)O)c2cc1O`, the growth was 75.3% (inactive).

Regarding `O=C1/C=C/[C@@H](O)[C@@H]2C[C@@H](O)C[C@H]2/C=C/CCC[C@H](CCOCc2ccccc2)O1`, the growth is 33.2% (inactive).

On to `O[C@@H](c1cc(C(F)(F)F)nc2c(C(F)(F)F)cccc12)[C@H]1CCCCN1`, for which the growth was 36.6% (inactive).

For the compound `O=C1CCCc2nc3sc4c(=O)n(-c5ccccc5Cl)nnc4c3cc21`, the growth was 114% (inactive).

Regarding `O=C(CCC(=O)c1nc2ncccc2[nH]1)NN1C(=O)CSC1c1ccc(Cl)cc1` (stereo not given), the growth is 84.7% (inactive).

As to `Cc1[nH]c(C(=O)Nc2cccc(OC3CCNCC3)c2)c(Cl)c1Cl`, the growth is 82.3% (inactive).

Take `CCOC(=O)C(=Cc1cccc(C#N)c1)C(=O)OCC`: the growth was 60.2% (inactive).

As for `C=CCn1c(SCC(=O)Nc2ccc(C(=O)/C=C/c3ccc(OC)cc3)cc2)nnc1-c1ccccc1`, the growth is 70.6% (inactive).

As to `COc1ccc(/C=C/C(=O)c2cc3c(N)c(C(=O)Nc4ccccc4C)sc3nc2C)cc1`, the growth is -0.543% (active).

`O=C1NC(=O)c2c1c1c3ccccc3[nH]c1c1oc3cc(Br)ccc3c21`: the growth is 31.4% (inactive).

With `CS(=O)(=O)Cc1cnc(C2OCCO2)s1`, the growth is 91.2% (inactive).

Take `COc1ccc(C2=Nc3c(N)ncnc3NC(c3cccc(Nc4ccnc5cc(C(F)(F)F)ccc45)c3)C2)cc1` (stereo not given): the growth was 56.7% (inactive).

As for `NS(=O)(=O)c1ccc(N/C=C/C(=O)c2cc3ccccc3oc2=O)cc1`, the growth is 76.1% (inactive).
